Screens deposited in PubChem by National Center for Advancing Translational Sciences (NCATS).
TRHR ag = qHTS for Small Molecule Agonists and Allosteric Enhancers of Human TRH Receptor: Primary Screen for Agonists; Thyrotropin-releasing hormone receptor (Homo sapiens), P34981; TRHR cells, calcium flux fluo-8, FDSS agonist mode; activation, % at 2 µM; 0.18% of 360,000 active; also: 0% is about no effect
Target sequence (P34981 whole entry, looked up): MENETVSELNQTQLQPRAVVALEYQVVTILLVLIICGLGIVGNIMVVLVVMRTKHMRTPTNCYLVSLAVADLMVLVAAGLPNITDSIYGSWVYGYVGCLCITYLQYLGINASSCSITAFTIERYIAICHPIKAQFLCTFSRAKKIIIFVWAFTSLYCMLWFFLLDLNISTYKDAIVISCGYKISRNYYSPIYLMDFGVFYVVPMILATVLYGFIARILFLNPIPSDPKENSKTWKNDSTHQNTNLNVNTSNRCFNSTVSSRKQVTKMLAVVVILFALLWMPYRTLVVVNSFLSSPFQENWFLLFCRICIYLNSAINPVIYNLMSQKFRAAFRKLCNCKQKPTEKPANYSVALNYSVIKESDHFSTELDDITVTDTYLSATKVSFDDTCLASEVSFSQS
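Agonist-mode FDSS calcium read (Ex 480/Em 530, 1 s cycles) in 1536-well TRHR cells with fluo-8 dye, after 10-cycle baseline and 23 nL compound addition; TRH at EC20 (10 nM final) added afterwards for the enhancer phase.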
D1 agonist = Allosteric Agonists of the Human D1 Dopamine Receptor: qHTS; 1% of 360,000 active; activation, % at 2 µM; HEK293 T-REx D1 cells, calcium flux, agonist mode; also: 0% is about no effect
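Agonism was scored from calcium flux recorded over 180 s (1 read/s) after pintool compound addition, following a 10-cycle baseline. Cells were inducible force-coupled HEK293 TREx D1, plated overnight at 30 C and loaded with no-wash calcium dye.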
LDHA block = qHTS assay for inhibitors of human lactate dehydrogenase; purified LDHA, NADH/diaphorase-resazurin fluorescence; hits give low values; activity change, % (values are at about 110 or 230 µM); 0.15% of 480,000 active; in the data active = activity change below about -30%;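 also: plate controls were DMSO wells for no effect and wells without enzyme for full effect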
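Remaining NADH was detected by diaphorase (0.133 mg/mL) converting 37 µM resazurin to fluorescent resorufin, read at 0 and 20 minutes. The preceding 5-minute room-temperature reaction used 2 nM LDHA, 0.2 mM sodium pyruvate and 0.06 mM NADH at pH 7.4.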
D1 potentiator = Potentiators of Human D1 Dopamine Receptor: qHTS | HEK293 TREx D1 cells, calcium flux, dopamine EC20 potentiation | potentiation, % at 10 µM | AID 504651, 2011 | 0.036% of 360,000 active; in the data active = potentiation above about 30%; also: 0% is about no effect
TRHR PAM = qHTS for Small Molecule Agonists and Allosteric Enhancers of Human TRH Receptor: Primary Screen for Enhancers; Thyrotropin-releasing hormone receptor (Homo sapiens), P34981; TRHR cells, fluo-8 calcium fluorescence, EC20 TRH enhancement; enhancement, % at 2 µM; 0.66% of 360,000 active; AID 493056, 2011; in the data active = enhancement above about 30%; also: 0% is about no effect
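Enhancer read-out: after compound pinning and an initial kinetic agonist-mode read, an EC20 of TRH (10 nM final) was injected and fluo-8 calcium signal (Ex 480/Em 530) followed at 1 s/cycle for 100 cycles in TRHR-expressing cells.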
D1 antagonist = Antagonist of Human D 1 Dopamine Receptor: qHTS | HEK293 TREx D1 cells, calcium flux, dopamine EC80; hits give low values | activity change, negative = inhibition, % at 10 µM | 3.2% of 360,000 active | AID 504652, 2011; in the data active = activity change below about -30%; also: % is scaled to controls: 0 for no effect and ±100 for the full control effect
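HEK293 T-REx cells expressing inducible, force-coupled D1 receptor; no-wash Ca dye, 30–90 min RT. Cmpd → 180 s read at 1 Hz → EC80 DA → 180 s read.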
* marks the source's active call; other numbers are inactive results; . = no result shown. This is a sample that favours compounds with a hit; in the whole collection about 3.6% have one here. Rule as the data show it, unless noted: active = activation above about 30%; inactive = the rest.

SMILES	TRHR ag	D1 agonist	LDHA block	D1 potentiator	TRHR PAM	D1 antagonist
CC(NC(=S)NC1CCCC1)c1ccc(C(C)(C)C)cc1 (stereo not given)	.	.	11	.	.	.
Cc1cc(=O)c(C(=O)OCC#N)nn1-c1cccc(C(F)(F)F)c1	.	.	-15	.	.	.
CCO[C@@H]1OC(C(=O)N2CCN(C)CC2)=C[C@H](C(C)(C)C)[C@H]1CCCO	0	-3	-9	8	35*	18
CNCCCC1Sc2ccccc2Oc2ccccc21 (stereo not given)	1	24	-17	-8	-2	-42*
Cc1cc2oc(=O)cc(COC(=O)c3n[nH]c4ccccc34)c2cc1Cl	.	.	15	.	.	.
CCOC(=O)C1CCN(C(=O)c2cc3cc(OC)ccc3[nH]2)CC1	.	.	10	.	.	.
Oc1ccc(Cl)cc1C1C=C(c2ccc3c(c2)OCO3)NC(c2cc(Br)ccc2F)N1 (stereo not given)	2	31*	-2	-2	-2	-9
COC(=O)C(/C=N/OCc1ccc([N+](=O)[O-])cc1)NC(=O)c1ccccc1 (stereo not given)	3	30*	1	-3	-7	3
Cc1cccc(C(=O)N2CCc3cc(CNC(=O)c4ccnn4C)ccc32)c1	-1	16	2	-3	2	-36*
CCN(CC)CCNC(=O)c1ccc2c(=O)n(C3CCCC3)c(=S)[nH]c2c1	0	30*	8	-16	-2	-40*
CCOc1ccccc1NC(=O)CSCc1cc(=O)n2cccc(C)c2n1	.	.	-7	.	.	.
Cc1cccc(OCC(=O)Nc2cc(Cl)ccc2-n2cncn2)c1C	1	2	-7	-5	21	-19
COc1ccc(S(=O)(=O)N2CCC(N3CCN(c4ccccc4OC)CC3)CC2)cc1	-1	0	-32*	-1	-4	-18
C=C(C)c1cccc(C(C)(C)NC(=O)N2CCN(CC)CC2)c1	0	0	3	-9	-6	-1
O=C(Nc1ccncc1)c1cc(-c2ccccc2)nc2ccccc12	.	.	9	.	.	.
CC(Nc1ccc(NC(=O)c2cccc[n+]2[O-])cc1)c1ccccc1 (stereo not given)	.	.	11	.	.	.
COc1ccc(CNC(=O)CN(C)S(=O)(=O)c2ccc3[nH]c4c(c3c2)CCCC4)cc1	1	-1	-5	0	47*	-4
O=C(O)/C=C/c1ccc2noc(-c3ccccc3)c2c1	1	0	-3	-2	32*	5
Oc1ccc(C[C@H]2CNCCN2CCC23CC4CC(CC(C4)C2)C3)cc1	0	24	-13	1	6	1
O=C(NCC1CCN(Cc2cccc(Cl)c2)CC1)Nc1cc(Cl)ccc1Cl	2	19	2	-1	-1	12
CCOC(=O)N1CCN(C(=O)CSCc2nc(-c3ccccc3F)oc2C)CC1	0	7	0	5	3	-44*
O=C(Nc1ccc(S(=O)(=O)N2CCOCC2)cc1)c1ccc(Cl)cc1	-1	5	-11	-6	-7	-40*
COc1ccc(/C=c2\s/c(=C/C(=O)c3ccc(C)cc3)[nH]c2=O)cc1OC	36*	64*	2	-6	7	-6
O=C(NCCc1c[nH]c2ccccc12)/C(=C\c1cccnc1)NC(=O)c1cccs1	0	3	-6	2	3	4
CN1CCc2c(sc(NC(=O)c3ccco3)c2C(N)=O)C1	1	2	-8	-3	16	-8
SMILES	TRHR ag	D1 agonist	LDHA block	D1 potentiator	TRHR PAM	D1 antagonist
COc1ccc(C(=O)/C=C/c2cn(CC(O)CN3CCCCCC3)c3ccccc23)cc1OC (stereo not given)	4	15	1	-2	-9	4
O=S(=O)(c1ccc(F)cc1)N1CCC(N2CCCCCC2)CC1	0	2	-22	2	2	10
CC1(C)CC(=O)C2=C(C1)OC(N)=C(C#N)C2c1cc2c(cc1[N+](=O)[O-])OCO2 (stereo not given)	1	1	7	-2	0	-33*
CCCC(C)NC(=O)COC(=O)CCS(=O)(=O)c1ccc(C)cc1 (stereo not given)	.	.	-31*	.	.	.
O=C(Cc1ccccc1[N+](=O)[O-])OCC(=O)c1c[nH]c2ccccc12	0	2	0	-5	1	-38*
N#Cc1cccc(NC(=O)C2(c3ccc(Cl)cc3)CCC2)c1	.	.	11	.	.	.
COc1cc(CNCCc2ccccc2)cc(Br)c1OCC(=O)Nc1ccccc1C	1	51*	2	-3	5	-16
O=C(c1ccccc1)c1ccc(OCCCN2CCCCC2)cc1	0	2	-19	-3	-2	2
COc1ccc(CCNC(=O)C(=O)NCC2OCCN2S(=O)(=O)c2ccc(OC)cc2)cc1 (stereo not given)	-1	12	-8	-7	1	-35*
Cc1cccc2cc(CN(Cc3ccco3)S(=O)(=O)c3ccc4c(c3)OCCO4)c(=O)[nH]c12	0	3	-13	2	-3	-51*
Cc1nc(CN(C)C(=O)c2cc(COc3c(F)cccc3F)on2)cs1	-1	1	-4	-2	2	8
COc1ccccc1CNC(=O)CCCn1c(=O)c2cccn2c2ccccc21	-1	26	-1	-4	-8	-36*
CNC(=S)N/N=C1\C(=O)c2cccc3cccc1c23	0	0	-4	0	0	-46*
O=C(Nc1ccccc1N1CCCC1)c1cccc(Cl)c1Cl	-1	2	1	-2	-8	-32*
O=C(c1cc(-c2ccccc2)on1)N1CCc2ccccc2C1	1	1	-7	-6	36*	0
Cc1cccc(NC(=O)NC2CCCCCCC2)c1	1	12	-2	-6	3	-34*
CCc1cccc(OCCCN2C(=O)NC(C)(C)C2=O)c1	2	3	0	-4	-11	-5
COc1ccc(-c2cn3cccc(C)c3n2)cc1F	1	4	-6	9	-3	-38*
O=C(Nc1ccccc1C(F)(F)F)N1CCC(CN2CCc3ccccc3C2)CC1	0	30*	5	6	1	-6
O=C(Nc1ccccc1C(F)(F)F)c1cccc(Cl)c1Cl	.	.	5	.	.	.
NC(=S)N/N=C/c1ncc(C(F)(F)F)cc1Cl	11	31*	4	-2	10	3
CC[C@H](C)/C=C(C)/C=C/C(=O)Cc1cc(O)c(C)c(O)c1C=O	3	14	7	-7	-6	-16
O=c1cc(-c2ccccc2)nc(SCc2nc(-c3ccc(Cl)cc3)no2)[nH]1	0	0	-2	-3	3	-4
O=C(NC1CCCc2ccccc21)c1ccnc(Cl)c1 (stereo not given)	.	.	-2	.	.	.
